From PubChem
Only some compounds are listed: those with a hit (about 6% of all), similar ones and a draw of the others.
D3 antag: D3 dopamine receptor (human) antagonism; P35462; D3R cells, DiscoveRx beta-arrestin luminescence, antagonist mode; stronger effect = lower value; max response, negative = inhibition, %; 2.5% of 360,000 active; AID 652054; in the data active = max response below about -50%; also: % is scaled to controls: 0 for no effect and ±100 for the full control effect
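Cells plated overnight at 1500 cells/well, then exposed to library compounds with dopamine controls for 90 minutes at 37 degrees C. DiscoveRx reagent added for 30–60 minutes at room temperature; luminescence read, quantitative HTS format.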
D3 ag: D3 dopamine receptor (human) agonism; P35462; D3R DiscoveRx beta-arrestin cells, luminescence, 90 min; max activation, %; 0.58% of 410,000 active; in the data active = max activation above about 30%; also: 0% is about no effect
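Agonist-mode cell screen: cells plated at 1500/well and incubated overnight at 37 °C, then exposed to library compounds for 90 min at 37 °C. Detection reagent was added for 30–60 min at room temperature, and luminescence was read.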
D1 antagonist: antagonists of human D1 dopamine receptor. activity change, negative = inhibition, % at 10 µM. 3.2% of 360,000 active. P21728. HEK293 TREx D1 cells, calcium flux, dopamine EC80; stronger effect = lower value; in the data active = activity change below about -30%; also: % is scaled to controls: 0 for no effect and ±100 for the full control effect
Target sequence (P21728 whole entry, looked up): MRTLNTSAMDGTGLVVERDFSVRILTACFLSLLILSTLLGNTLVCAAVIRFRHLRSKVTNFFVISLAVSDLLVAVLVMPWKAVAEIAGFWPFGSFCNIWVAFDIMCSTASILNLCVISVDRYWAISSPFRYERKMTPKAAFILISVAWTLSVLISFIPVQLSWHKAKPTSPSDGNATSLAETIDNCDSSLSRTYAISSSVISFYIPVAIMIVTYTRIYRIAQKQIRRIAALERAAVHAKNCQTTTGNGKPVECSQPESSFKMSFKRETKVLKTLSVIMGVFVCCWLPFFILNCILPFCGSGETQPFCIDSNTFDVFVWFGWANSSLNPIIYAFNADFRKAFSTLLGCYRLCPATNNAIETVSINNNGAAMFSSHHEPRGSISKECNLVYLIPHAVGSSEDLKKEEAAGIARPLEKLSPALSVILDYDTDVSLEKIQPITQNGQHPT
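Allosteric or orthosteric antagonism assessed as attenuation of the calcium response to EC80 dopamine, added 180 s after compound, in induced HEK293 Trex D1 cells loaded with no-wash calcium dye.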
D1 potentiator: human D1 dopamine receptor positive modulation; P21728; 0.036% of 360,000 active; potentiation, % at 10 µM; AID 504651; HEK293 TREx D1 cells, calcium flux, dopamine EC20 potentiation; in the data active = potentiation above about 30%; also: 0% is about no effect
D1 ag: activates the human D1 dopamine receptor; HEK293 T-REx D1 cells, calcium flux, agonist mode; activation, % at 2 µM; 1% of 360,000 active; P21728; AID 504660; in the data active = activation above about 30%; also: 0% is about no effect
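Inducible HEK293 T-REx D1 cells, force-coupled to calcium signalling, were plated at 4000 cells/well with tetracycline and held overnight at 30 C. After no-wash calcium dye loading, compound-evoked calcium rise over 180 s flagged agonists.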
* hit, by the source's call; ? = inconclusive; / = no result shown; ! = not confirmed by another sample.

SMILES	D3 antag	D3 ag	D1 antagonist	D1 potentiator	D1 ag
Cc1nn(C(C)C(=O)Nc2cccc(F)c2)c(=O)c2c1sc1ccccc12 (centres undefined)	/	-10	-10	1	0
COc1ccc(S(=O)(=O)N2CCCC(C(=O)NCc3ccncc3)C2)cc1Cl (centres undefined)	-71*	-1	4	-1	14
CC(C)(C)OC(=O)N1CCC(c2c(C(=O)N3CCCCC3)cnn2-c2cccc(F)c2)CC1	/	-3	24	1	0
Cc1ccc(C)c(N2CCN(CCCNC(=O)Cn3cccc3C(=O)c3ccccc3C)CC2)c1	-57*	-8	-36*	-6	26
COc1ccc(Cl)cc1NC(=O)CSc1nnc(C)n2c1cc1occc12	/	2	4	3	4
O=C(NCCSCc1c(F)cccc1Cl)C1CCN(S(=O)(=O)Cc2ccccc2)CC1	/	4	-5	1	-1
O=C(CCCn1c(=O)[nH]c2ccccc2c1=O)NCCSCc1ccccc1	11	9	-4	2	1
O=C1c2ccccc2S(=O)(=O)N1CC1CC(c2ccccc2)=NO1 (centres undefined)	0	2	-34*	-6	0
Brc1ccc(-c2csc(/N=C/N3CCOCC3)n2)cc1	-23	-1	-33*	-10	0
COc1ccc(NC(=O)C2=C(C)Nc3ncnn3C2c2ccc(C)o2)cc1 (centres undefined)	/	1	2	5	1
C=C(C)Cn1c(SCC(=O)Nc2ccccc2C)nc2sc3c(c2c1=O)CCCC3	/	-15	-13	0	-2
COc1cccc(C(=O)N[C@@H](CCSC)c2nc3ccccc3[nH]2)c1	3	-11	4	4	3
CCc1ccc(/C=C2/SC(N3CCOCC3)=NC2=O)cc1	4	10	3	-2	0
COCCCn1c(=S)[nH]c2ccc(N3CCOCC3)cc2c1=O	-19	-1	4	-1	1
O=C(Nc1ccc(Cl)c(Cl)c1)N1CCC(c2ccccc2)C1 (centres undefined)	/	-7	-43*	-6	12
O=C(Nc1ccc(Oc2ccc(Br)cc2)cc1)C1=CC=CN2CCS(=O)(=O)N=C12	-3	-1	-48*	-9	10
O=C(NCCc1c[nH]c2ccccc12)OCCCCOC(=O)NCCc1c[nH]c2ccccc12	26	60*	-6	-8	2
CN(C)S(=O)(=O)Oc1ccsc1C(=O)Nc1ccc(Cl)c(Cl)c1	-14	-6	-55*	-7	36*
Cc1ccc(-c2csc(NC(=O)c3cccc(S(=O)(=O)N4CCN(C)CC4)c3)n2)cc1	-25	-2	-13	-11	7
NC(=O)c1ccc[n+](CC(=O)c2ccc(Cl)c(Cl)c2)c1	2	-1	-83*	-4	-1
CC(c1ccccc1)N1C(=O)c2ccc(C(=O)Nc3ccccc3C(=O)O)cc2C1=O (centres undefined)	105	32*	-7	-4	0
CCN(CC)S(=O)(=O)c1ccc(S(=O)(=O)N2CCN(CCC#N)CC2)cc1	0	-7	0	13	2
C/C(=N\Nc1cc(N2CCCCC2)nc(C)n1)c1ccc(Br)cc1	23	67*	-4	-2	4
Cc1ccc2oc(=O)cc(CN3CCN(C/C=C/c4ccccc4)CC3)c2c1	-60*	-12	24	-2	6
Cn1c2ccccc2c2cnn(CC(=O)NCCCN3CCCCC3)c(=O)c21	/	-11	-1	-2	1
SMILES	D3 antag	D3 ag	D1 antagonist	D1 potentiator	D1 ag
CCCn1c(=O)c2sccc2n2c(CCCC(=O)NC3CCC(C)CC3)nnc12 (centres undefined)	/	12	-7	9	0
CC1CCC(NC(=O)CN2CCN(S(=O)(=O)c3cccs3)CC2)CC1 (centres undefined)	8	-1	-2	-3	0
COCCN1C(=O)/C(=C/c2ccc(N3CCCC3)cc2C)SC1=S	7	1	-9	4	224*
CC(C)(C)OC(=O)Cc1nnc(C(C(=O)OCc2ccccc2)c2ccccc2)s1 (centres undefined)	/	/	4	-2	15
CCOC(=O)C1=C(C)NC(C)=C(C(=O)OC)C1c1ccco1 (centres undefined)	-8	6	-16	-3	3
O=C(CC(c1ccccc1)c1cc(Br)ccc1O)NCC1(c2ccccc2)CCCC1 (centres undefined)	/	30*	-26	-5	3
Cc1cc(-c2nnc(-c3cc4ccccc4oc3=O)o2)c(C)n1-c1ccccc1	-4	-5	-43*	-1	3
CCc1ccc(C(=O)c2cn(CC(=O)Nc3ccc4c(c3)OCO4)c3cc(OC)c(OC)cc3c2=O)cc1	/	3	-8	-4	6
CS(=O)(=O)N1CCC(C(=O)NCc2ccc3c(c2)OCO3)CC1	2	-4	-35*	1	1
CCOC(=O)C1CCN(Cc2ccc(F)cc2)CC1	?	-48	-5	1	0
O=[N+]([O-])c1ccc2nc(-c3ccc(Cl)cc3)[nH]c2c1	15	-1	-49*	-4	27
O=S(=O)(c1ccc(C(F)(F)F)cc1)N1CCN(S(=O)(=O)c2ccc3c(c2)OCCO3)CC1	/	/	11	7	-1
O=C(C1CC(=O)N(c2ccccc2)C1)N1CCN(c2ccc(F)cc2)CC1 (centres undefined)	-69*	-14	-1	-6	5
CCOc1cccc(C(=O)Nc2cccc(-c3nnc(-c4ccccc4)o3)c2)c1	51	39*	0	-7	6
N#Cc1ccccc1OCC(=O)NC(=O)NC1CCS(=O)(=O)C1 (centres undefined)	5	1	5	0	3
CCN1C(=S)N[C@@H](CCc2ccccc2)C(C(=O)OC)=C1C	-5	6	-31*!	-4	2
O=C(CN(C(=O)CCC(=O)Nc1ccccn1)c1cccc(F)c1)NCc1ccc(F)cc1	0	32*	26	2	3
Cc1ccccc1Cn1c(=O)n(CCC(=O)NCc2ccc3c(c2)OCO3)c(=O)c2ccccc21	-2	1	3	-2	4
CC1(C)CC(=O)C(C(C#Cc2ccccc2)C2=C(O)CC(C)(C)CC2=O)=C(O)C1	-8	-10	2	-8	8
O=S(=O)(c1ccc(F)cc1)c1snnc1-c1ccccc1	-18	8	-5	-2	5
Cc1cc(=O)n2nc(N3CCCC(C(=O)NCc4ccco4)C3)sc2n1 (centres undefined)	5	-5	9	-2	4
CC(C)Cc1ccc(S(=O)(=O)Nc2cc3c(cc2N2CCOCC2)n(C)c(=O)c(=O)n3C)cc1	/	0	20	0	0
COc1ccccc1-c1cc2nc(C)c(CCC(=O)NCCc3cccc(C)c3)c(C)n2n1	/	-2	0	-6	8
